Here are results for one sequence from paper PMC7862700, “An all-to-all approach to the identification of sequence-specific readers for epigenetic DNA modifications on cytosine”.

Assay in all cases: DAPPL (digital affinity profiling via proximity ligation, sequencing); 10 mM Tris-HCl pH 7.5, 50 mM NaCl, 1 mM DTT, 4% glycerol, room temperature, 30 min; GST-TFs on glutathione beads, 16-mer random dsDNA library, 0.1% formaldehyde crosslink after washing; high values mean tight binding
The target in one test is T1, FEV (Homo sapiens, UniProt Q99581 1-238).
T1 sequence: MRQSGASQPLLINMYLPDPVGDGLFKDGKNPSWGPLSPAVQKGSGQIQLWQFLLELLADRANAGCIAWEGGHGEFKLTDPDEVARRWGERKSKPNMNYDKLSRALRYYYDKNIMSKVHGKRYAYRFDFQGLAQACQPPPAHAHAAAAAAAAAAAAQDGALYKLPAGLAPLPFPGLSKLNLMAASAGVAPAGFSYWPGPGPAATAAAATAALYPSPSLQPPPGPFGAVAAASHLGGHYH
The conditions noted are these: protein: recombinant; tags: N-terminal GST; dsDNA, one strand shown. In a few lines: (§1)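 In yeast, human transcription factors were expressed with a GST fusion, then pulled down on glutathione beads and given DNA barcodes. Pooled with a tag-only sample, they were exposed to 200 nmole of a 16-mer random double-stranded DNA library (Tris/NaCl/DTT/glycerol buffer, room temperature, 30 min), washed, crosslinked with 0.1% formaldehyde, proximity-ligated using BsaI/T4 ligase for 1 h at 37 °C, PCR-amplified and read on an Illumina NextSeq500. Each hexamer's frequency of reads for a factor, divided by the matching frequency for the tag-only sample, gives the binding signal.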

The target in the next test is ETV5 (Homo sapiens, UniProt P41161 1-510). The conditions noted are these: protein: recombinant; tags: N-terminal GST; dsDNA, one strand shown. In a few lines:
as §1

A further test deals with HSF1 (Homo sapiens, UniProt Q00613 1-529). The conditions noted are these: protein: recombinant; tags: N-terminal GST; chain copies: 3; dsDNA, one strand shown. In a few lines:
as §1

For the next test, the target named is T2, SPIC (Homo sapiens, UniProt Q8N5J4 1-248).
T2 sequence: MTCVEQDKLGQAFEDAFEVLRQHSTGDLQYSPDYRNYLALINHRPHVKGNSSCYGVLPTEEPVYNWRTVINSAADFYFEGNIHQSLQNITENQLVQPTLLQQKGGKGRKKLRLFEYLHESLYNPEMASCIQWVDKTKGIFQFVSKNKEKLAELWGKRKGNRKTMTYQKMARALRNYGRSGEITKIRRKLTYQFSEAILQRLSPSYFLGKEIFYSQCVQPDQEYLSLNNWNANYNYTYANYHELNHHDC
The conditions noted are these: protein: recombinant; tags: N-terminal GST; dsDNA, one strand shown. In a few lines: as §1

A further test has as its target ELF4 (Homo sapiens, UniProt Q99607 1-663). To be noted: protein: recombinant; tags: N-terminal GST; dsDNA, one strand shown. In a few lines: as §1
A further test has as its target T3, ELK4 (Homo sapiens, UniProt P28324-2 1-405).
T3 sequence: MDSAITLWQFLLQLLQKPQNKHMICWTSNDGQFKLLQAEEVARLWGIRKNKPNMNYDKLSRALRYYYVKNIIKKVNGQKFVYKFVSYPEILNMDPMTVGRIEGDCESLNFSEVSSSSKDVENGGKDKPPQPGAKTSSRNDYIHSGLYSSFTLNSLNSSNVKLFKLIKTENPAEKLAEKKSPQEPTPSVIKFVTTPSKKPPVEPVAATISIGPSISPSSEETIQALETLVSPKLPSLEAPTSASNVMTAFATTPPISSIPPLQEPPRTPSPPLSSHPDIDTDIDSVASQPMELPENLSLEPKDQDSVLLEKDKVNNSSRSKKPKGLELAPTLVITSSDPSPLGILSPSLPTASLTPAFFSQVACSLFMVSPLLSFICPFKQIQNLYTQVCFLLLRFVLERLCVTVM
To be noted: protein: recombinant; tags: N-terminal GST; dsDNA, one strand shown. In a few lines: as §1

A further test has as its target T4, ETV2 (Homo sapiens, UniProt O00321 1-342).
T4 sequence: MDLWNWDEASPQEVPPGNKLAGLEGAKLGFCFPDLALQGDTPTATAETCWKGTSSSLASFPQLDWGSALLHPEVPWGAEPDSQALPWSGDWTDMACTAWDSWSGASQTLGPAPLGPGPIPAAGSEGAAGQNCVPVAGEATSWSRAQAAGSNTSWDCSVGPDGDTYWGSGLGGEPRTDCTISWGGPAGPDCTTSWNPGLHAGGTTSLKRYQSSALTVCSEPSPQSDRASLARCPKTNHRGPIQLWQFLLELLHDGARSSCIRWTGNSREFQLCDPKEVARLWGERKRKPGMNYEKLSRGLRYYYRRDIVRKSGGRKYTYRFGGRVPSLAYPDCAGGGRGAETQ
The conditions noted are these: protein: recombinant; tags: N-terminal GST; dsDNA, one strand shown. In a few lines:
as §1

The next test concerns the target T5, ELF3 (Homo sapiens, UniProt P78545 1-371).
T5 sequence: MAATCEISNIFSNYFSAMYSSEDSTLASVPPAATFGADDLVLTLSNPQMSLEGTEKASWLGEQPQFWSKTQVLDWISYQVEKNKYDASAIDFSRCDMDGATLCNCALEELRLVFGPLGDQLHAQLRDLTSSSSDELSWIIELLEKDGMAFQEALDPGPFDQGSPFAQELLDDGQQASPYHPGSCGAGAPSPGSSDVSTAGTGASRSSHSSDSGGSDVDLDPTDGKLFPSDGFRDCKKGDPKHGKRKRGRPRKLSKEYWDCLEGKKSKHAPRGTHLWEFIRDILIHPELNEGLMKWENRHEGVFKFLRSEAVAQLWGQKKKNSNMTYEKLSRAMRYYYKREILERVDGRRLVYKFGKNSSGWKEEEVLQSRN
The conditions noted are these: protein: recombinant; tags: N-terminal GST; dsDNA, one strand shown. In a few lines:
as §1

The next test concerns the target CRX (Homo sapiens, UniProt O43186 1-299). To be noted: protein: recombinant; tags: N-terminal GST; dsDNA, one strand shown. In a few lines:
as §1

The target of another test is ETV1 (Homo sapiens, UniProt P50549 1-477). The conditions noted are these: protein: recombinant; tags: N-terminal GST; dsDNA, one strand shown. In a few lines: as §1
Chain of ETV1 (P50549 whole entry): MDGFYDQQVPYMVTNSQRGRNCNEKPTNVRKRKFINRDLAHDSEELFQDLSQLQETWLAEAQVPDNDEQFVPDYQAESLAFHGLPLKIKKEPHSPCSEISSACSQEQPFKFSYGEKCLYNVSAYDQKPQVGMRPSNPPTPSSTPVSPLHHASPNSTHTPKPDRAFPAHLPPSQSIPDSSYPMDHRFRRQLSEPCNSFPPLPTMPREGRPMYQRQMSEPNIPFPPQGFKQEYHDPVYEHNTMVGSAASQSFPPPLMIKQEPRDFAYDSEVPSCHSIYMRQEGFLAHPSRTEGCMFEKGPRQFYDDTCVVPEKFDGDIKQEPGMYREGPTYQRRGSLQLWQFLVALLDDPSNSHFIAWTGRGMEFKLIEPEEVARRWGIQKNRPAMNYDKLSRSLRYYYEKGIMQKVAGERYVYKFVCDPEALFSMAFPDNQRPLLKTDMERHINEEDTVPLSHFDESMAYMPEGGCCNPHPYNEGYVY
Another test concerns the target T6, ERF (Homo sapiens, UniProt P50548 1-548).
T6 sequence: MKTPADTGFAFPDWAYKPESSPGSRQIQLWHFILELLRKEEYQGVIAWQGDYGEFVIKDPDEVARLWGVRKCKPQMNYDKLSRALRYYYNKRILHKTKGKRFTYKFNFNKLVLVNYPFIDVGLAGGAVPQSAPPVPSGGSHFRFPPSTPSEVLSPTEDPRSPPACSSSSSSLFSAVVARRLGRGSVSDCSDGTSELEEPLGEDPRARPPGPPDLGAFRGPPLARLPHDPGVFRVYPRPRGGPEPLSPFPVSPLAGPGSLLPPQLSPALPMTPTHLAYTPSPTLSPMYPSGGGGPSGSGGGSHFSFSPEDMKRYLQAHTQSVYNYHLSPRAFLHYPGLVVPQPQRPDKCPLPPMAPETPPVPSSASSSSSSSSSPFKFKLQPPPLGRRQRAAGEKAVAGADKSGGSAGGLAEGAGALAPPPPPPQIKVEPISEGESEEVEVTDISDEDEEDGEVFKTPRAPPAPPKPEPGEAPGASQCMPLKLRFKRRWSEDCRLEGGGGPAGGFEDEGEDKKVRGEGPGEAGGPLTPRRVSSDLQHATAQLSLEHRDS
The conditions noted are these: protein: recombinant; tags: N-terminal GST; dsDNA, one strand shown. In a few lines: as §1

Another test has as its target T7, ETV3L (Homo sapiens, UniProt Q6ZN32 1-361).
T7 sequence: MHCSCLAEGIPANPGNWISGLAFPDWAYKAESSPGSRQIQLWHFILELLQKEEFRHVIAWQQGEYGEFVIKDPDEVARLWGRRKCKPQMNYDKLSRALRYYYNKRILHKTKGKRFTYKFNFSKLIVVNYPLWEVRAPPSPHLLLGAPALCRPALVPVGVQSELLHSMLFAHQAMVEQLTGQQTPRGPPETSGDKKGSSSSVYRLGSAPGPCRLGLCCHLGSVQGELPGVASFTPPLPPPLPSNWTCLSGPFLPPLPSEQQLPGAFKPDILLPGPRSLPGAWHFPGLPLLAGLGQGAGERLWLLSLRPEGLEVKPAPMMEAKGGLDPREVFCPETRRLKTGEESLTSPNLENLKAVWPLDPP
The conditions noted are these: protein: recombinant; tags: N-terminal GST; dsDNA, one strand shown. In a few lines:
as §1

The next test concerns the target T8, ETS2 (Homo sapiens, UniProt P15036 1-469).
T8 sequence: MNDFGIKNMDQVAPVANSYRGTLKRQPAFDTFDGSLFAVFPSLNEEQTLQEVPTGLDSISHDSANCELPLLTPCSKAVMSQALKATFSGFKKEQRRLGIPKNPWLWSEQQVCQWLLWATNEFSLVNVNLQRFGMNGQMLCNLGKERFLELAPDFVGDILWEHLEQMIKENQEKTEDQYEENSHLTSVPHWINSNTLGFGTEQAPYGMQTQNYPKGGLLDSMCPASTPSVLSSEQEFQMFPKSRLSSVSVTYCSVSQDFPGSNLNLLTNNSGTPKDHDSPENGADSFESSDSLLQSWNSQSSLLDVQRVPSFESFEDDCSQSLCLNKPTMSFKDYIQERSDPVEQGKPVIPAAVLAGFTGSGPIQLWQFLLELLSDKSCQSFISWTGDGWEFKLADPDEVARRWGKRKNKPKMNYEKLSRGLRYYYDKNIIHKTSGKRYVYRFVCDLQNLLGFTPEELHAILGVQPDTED
To be noted: protein: recombinant; tags: N-terminal GST; dsDNA, one strand shown. In a few lines: as §1

The target of another test is T9, SPDEF (Homo sapiens, UniProt O95238 1-335).
T9 sequence: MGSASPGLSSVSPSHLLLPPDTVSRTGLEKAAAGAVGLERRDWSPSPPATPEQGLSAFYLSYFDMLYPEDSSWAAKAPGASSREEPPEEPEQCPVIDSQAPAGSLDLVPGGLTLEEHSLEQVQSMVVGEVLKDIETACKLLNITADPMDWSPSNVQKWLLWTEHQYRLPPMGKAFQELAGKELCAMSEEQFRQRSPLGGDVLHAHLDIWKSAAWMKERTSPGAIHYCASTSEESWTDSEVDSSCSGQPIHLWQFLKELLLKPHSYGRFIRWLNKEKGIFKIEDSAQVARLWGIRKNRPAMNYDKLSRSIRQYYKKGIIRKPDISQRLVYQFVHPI
The conditions noted are these: protein: recombinant; tags: N-terminal GST; dsDNA, one strand shown. In a few lines: as §1

In the next test the target is T10, ETV7 (Homo sapiens, UniProt Q9Y603 1-341).
T10 sequence: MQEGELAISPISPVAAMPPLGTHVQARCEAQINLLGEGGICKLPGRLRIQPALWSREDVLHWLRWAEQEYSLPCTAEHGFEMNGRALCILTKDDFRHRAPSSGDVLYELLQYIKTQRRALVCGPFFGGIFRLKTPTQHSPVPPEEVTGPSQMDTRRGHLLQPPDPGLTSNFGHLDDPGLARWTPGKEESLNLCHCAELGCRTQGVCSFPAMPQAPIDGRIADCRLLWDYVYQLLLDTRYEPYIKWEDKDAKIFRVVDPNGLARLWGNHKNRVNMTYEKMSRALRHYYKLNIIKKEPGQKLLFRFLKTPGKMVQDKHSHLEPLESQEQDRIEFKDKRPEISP
The conditions noted are these: protein: recombinant; tags: N-terminal GST; dsDNA, one strand shown. In a few lines:
as §1

A further test concerns the target T11, ELF5 (Homo sapiens, UniProt Q9UKW6-2 1-255).
T11 sequence: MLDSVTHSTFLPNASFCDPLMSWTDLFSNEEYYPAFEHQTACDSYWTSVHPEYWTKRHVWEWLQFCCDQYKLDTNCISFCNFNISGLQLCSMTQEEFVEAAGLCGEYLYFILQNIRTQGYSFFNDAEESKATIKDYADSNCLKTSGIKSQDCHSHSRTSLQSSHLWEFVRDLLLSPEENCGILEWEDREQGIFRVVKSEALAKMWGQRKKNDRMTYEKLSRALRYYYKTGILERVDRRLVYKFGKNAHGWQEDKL
To be noted: protein: recombinant; tags: N-terminal GST; dsDNA, one strand shown. In a few lines:
as §1

Another test concerns the target T12, ETV3 (Homo sapiens, UniProt P41162-2 1-143).
T12 sequence: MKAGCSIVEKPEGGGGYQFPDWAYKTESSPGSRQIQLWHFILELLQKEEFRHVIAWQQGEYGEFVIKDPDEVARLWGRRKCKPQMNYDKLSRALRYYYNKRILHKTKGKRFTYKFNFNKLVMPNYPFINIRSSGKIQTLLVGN
To be noted: protein: recombinant; tags: N-terminal GST; dsDNA, one strand shown. In a few lines:
as §1

The target of another test is ETV6 (Homo sapiens, UniProt P41212 1-452). To be noted: protein: recombinant; tags: N-terminal GST; dsDNA, one strand shown. In a few lines:
as §1

Chain of CRX (O43186 whole entry): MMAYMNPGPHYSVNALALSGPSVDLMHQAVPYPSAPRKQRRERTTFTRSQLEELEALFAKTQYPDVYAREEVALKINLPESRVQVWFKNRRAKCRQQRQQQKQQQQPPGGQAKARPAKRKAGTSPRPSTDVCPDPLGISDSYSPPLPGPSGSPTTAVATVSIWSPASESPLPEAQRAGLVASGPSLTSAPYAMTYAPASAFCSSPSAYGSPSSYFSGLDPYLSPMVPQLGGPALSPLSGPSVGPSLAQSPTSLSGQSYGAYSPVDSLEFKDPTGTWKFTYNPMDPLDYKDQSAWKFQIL
Chain of ELF4 (Q99607 whole entry): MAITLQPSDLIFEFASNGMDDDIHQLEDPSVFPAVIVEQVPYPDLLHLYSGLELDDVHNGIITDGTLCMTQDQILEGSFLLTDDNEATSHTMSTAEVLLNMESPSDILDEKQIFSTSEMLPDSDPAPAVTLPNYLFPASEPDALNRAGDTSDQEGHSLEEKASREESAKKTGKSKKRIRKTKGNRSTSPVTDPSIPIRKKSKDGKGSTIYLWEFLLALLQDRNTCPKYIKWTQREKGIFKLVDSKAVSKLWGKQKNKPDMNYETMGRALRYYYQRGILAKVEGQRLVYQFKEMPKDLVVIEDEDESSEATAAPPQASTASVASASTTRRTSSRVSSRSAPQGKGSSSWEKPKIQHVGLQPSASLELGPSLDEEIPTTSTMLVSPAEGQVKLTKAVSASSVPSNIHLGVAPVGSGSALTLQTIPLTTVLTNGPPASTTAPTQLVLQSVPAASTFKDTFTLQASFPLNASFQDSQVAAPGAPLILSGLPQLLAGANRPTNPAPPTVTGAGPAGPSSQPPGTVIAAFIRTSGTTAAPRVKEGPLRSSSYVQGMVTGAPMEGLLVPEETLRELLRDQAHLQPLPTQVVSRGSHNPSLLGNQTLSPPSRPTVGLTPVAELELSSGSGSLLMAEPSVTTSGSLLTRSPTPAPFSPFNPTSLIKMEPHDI
Chain of ETV5 (P41161 whole entry): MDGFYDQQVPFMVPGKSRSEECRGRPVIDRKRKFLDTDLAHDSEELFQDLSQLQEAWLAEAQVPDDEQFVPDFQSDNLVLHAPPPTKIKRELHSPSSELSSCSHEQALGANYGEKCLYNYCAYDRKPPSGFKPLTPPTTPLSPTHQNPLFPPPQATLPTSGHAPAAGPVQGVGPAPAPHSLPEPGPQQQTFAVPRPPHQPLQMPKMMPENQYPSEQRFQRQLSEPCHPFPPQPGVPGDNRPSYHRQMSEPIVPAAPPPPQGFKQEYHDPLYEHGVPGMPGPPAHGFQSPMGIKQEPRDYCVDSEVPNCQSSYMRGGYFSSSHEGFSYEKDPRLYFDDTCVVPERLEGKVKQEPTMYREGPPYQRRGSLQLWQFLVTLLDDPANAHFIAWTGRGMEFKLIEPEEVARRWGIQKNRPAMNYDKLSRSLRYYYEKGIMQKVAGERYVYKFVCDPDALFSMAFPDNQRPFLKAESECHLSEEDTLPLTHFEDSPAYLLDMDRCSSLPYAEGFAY
Chain of ETV6 (P41212 whole entry): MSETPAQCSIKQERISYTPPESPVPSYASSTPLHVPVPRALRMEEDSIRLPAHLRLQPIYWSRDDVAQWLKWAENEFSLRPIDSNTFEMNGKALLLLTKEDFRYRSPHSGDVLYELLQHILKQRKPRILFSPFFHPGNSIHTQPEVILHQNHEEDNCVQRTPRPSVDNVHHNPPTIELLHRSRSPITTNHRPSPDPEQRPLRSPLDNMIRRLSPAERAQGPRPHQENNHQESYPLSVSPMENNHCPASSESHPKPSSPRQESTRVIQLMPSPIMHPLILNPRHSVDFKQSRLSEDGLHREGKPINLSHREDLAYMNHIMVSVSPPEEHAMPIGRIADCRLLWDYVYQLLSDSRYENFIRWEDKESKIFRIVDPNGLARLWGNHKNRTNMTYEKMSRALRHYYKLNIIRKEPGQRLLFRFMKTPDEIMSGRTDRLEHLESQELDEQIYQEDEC
Chain of HSF1 (Q00613 whole entry): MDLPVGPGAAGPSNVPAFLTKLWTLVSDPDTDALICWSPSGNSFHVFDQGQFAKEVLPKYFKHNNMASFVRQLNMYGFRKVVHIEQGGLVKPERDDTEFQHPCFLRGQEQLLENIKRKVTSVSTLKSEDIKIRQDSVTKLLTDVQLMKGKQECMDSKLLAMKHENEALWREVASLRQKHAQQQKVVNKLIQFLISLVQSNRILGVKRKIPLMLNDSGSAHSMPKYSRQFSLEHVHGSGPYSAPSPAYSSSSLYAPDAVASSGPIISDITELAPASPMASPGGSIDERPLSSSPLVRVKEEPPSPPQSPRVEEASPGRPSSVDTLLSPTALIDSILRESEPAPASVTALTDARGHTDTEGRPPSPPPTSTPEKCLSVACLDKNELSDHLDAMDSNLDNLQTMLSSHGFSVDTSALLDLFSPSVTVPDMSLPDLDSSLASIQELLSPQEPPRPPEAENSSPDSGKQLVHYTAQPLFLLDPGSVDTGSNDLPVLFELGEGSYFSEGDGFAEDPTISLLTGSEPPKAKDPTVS

With TATACA, the binding signal with FEV was 1.29 fold enrichment (6-mer frequency, TF over GST control); in the test with ETV5 it was 1.35 fold enrichment (6-mer frequency, TF over GST control); in the test with HSF1 it was 1.27 fold enrichment (6-mer frequency, TF over GST control); with SPIC, 1.28 fold enrichment (6-mer frequency, TF over GST control); with ELF4, 1.37 fold enrichment (6-mer frequency, TF over GST control); with ELK4, 1.28 fold enrichment (6-mer frequency, TF over GST control). The binding signal was 1.28 fold enrichment (6-mer frequency, TF over GST control) with ETV2; 1.43 fold enrichment (6-mer frequency, TF over GST control) with ELF3; 1.36 fold enrichment (6-mer frequency, TF over GST control) in the test with CRX; 1.43 fold enrichment (6-mer frequency, TF over GST control) with ETV1; 1.34 fold enrichment (6-mer frequency, TF over GST control) with ERF; 1.3 fold enrichment (6-mer frequency, TF over GST control) with ETV3L. Also, the binding signal in the test with ETS2 is 1.37 fold enrichment (6-mer frequency, TF over GST control); in the test with SPDEF it was 1.44 fold enrichment (6-mer frequency, TF over GST control); with ETV7 it was 1.35 fold enrichment (6-mer frequency, TF over GST control); in the test with ELF5 it was 1.29 fold enrichment (6-mer frequency, TF over GST control); with ETV3, 1.31 fold enrichment (6-mer frequency, TF over GST control); in the test with ETV6, 1.25 fold enrichment (6-mer frequency, TF over GST control).
